# Source: PubChem BioAssay
# Pf growth 48h: P. falciparum growth inhibition at 48 hours (one generation). P. falciparum luciferase growth in erythrocytes, 48 h. Potency, µM (titrated, usually from 28.7 µM), without a hit: at the top dose activity change, negative = inhibition, hits mostly inhibitors. 5.9% of 310,000 active. AID 504832; further: potency means the concentration at half of the fitted maximal effect; on the % scale 0 is the no-effect control and ±100 the full control effect
#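 Parasite viability was followed by luminescence of a genomically integrated firefly luciferase. Cultures held 0.1% parasitemia at 2% hematocrit (final), incubated under 5% CO2 at 37 C.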
# Pf growth 96h: P. falciparum growth inhibition at 96 hour, primary screen for plastid delayed-death inhibitors; P. falciparum luciferase reporter growth, 96 h; Potency, µM (top dose mostly 28.7 µM), for inactives: at the highest dose activity change, negative = inhibition, actives largely listed as inhibitors; 6.9% of 320,000 active; AID 504834; further: potency means the concentration at half of the fitted maximal effect; on the % scale 0 is the no-effect control and ±100 the full control effect
#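 Two parasite generations (96 h, 37 C, 5% CO2) of compound exposure in infected erythrocytes (0.05% parasitemia, 2% hematocrit). Luciferase-reporter P. falciparum; decreased luminescence indicates inhibited growth, aimed at apicoplast-acting delayed death.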
# Shiga inhibitor: blocks Shiga toxin action in Vero cells; Vero cells, Shiga toxin protein synthesis inhibition reporter; inhibition, % at 38.7 µM; 9.2% of 290,000 active; in the data active means inhibition mostly above about 28%, no sharp cut-off; inactive means mostly below about 43%; further: 0% is about no effect
# CHX counter: counter-screen hit for Shiga toxin inhibitors, cycloheximide | AID 2314 | cell reporter, cycloheximide protein synthesis inhibition counterscreen | 12% of 300,000 active | max response, %; in the data active means max response mostly above about 13%, no sharp cut-off; inactive means mostly below about 14%; further: read at 38.3 µM for the half of the compounds with a filed dose; 0% is about no effect
# Starred values were filed as active, the others as inactive; ? = inconclusive; . = no result given; [ ] = dose if it differs, or a comment. In the library only some 21% were active in any assay of this set; here they are far more common. Unless noted, the call rests on the fitted dose curve; in most records, active means well fitted inhibition curve with a large enough effect; inconclusive means small, poorly fitted or top-dose-only effect, or another doubt; inactive means no such curve, though single readings can be large or run the other way.
SMILES,Pf growth 48h,Pf growth 96h,Shiga inhibitor,CHX counter
CCOC(=O)c1cccc(NC(=O)CCc2nc(-c3ccccc3F)no2)c1,-9%,21%,7,-3
COc1ccc(CNC(=O)C2Cc3cc(S(=O)(=O)N4CCCC4)ccc3N2C(C)=O)c(OC)c1 (configuration not stated),-1%,41%,-10,1
O=C(COc1ccc(S(=O)(=O)NC2CCCCC2)cc1)NC1CCCC1,-13%,52%,11,-6
O=C(N/N=C/c1ccc(Cl)cc1Cl)c1ccncc1,20%,35%,45*,24*
COc1ccc(N2CCC(CNC(=O)Nc3cccc(OC)c3)C2)cc1 (configuration not stated),.,-27%,15,-1
COc1ccc(CN2CCN(CC(=O)Nc3ccccc3C(=O)NC3CC3)CC2)cc1F,10µM*,?,.,.
Cc1ccc(C(=O)c2ccccc2C(=O)OCC(=O)N2CC(C)CC(C)C2)cc1 (configuration not stated),7.4µM*,7.4µM*,.,.
CC(=O)Oc1cc(C(F)(F)F)ccc1C(=O)O,9%[12.8 µM],6%[12.8 µM],.,.
Cc1cccc(S(=O)(=O)c2c(N)n(/N=C/c3ccco3)c3nc4ccccc4nc23)c1,8.3µM*,-19%[5.75 µM],-12,-1
COc1ccc(Cc2nnc(NC(=O)c3cc(OC)c(OC)c(OC)c3)s2)cc1,74%,-25%,3,2
COc1ccc2nc(N3C(=O)CC(Cc4cc(C)cc(C)c4)C3=O)sc2c1 (configuration not stated),-11%,3%,-9,-1
COc1ccccc1-c1c(C)oc2c(CN3CCN(CCO)CC3)c(O)ccc2c1=O,1%,26%,18,-6
CN(C)c1ccc(N/C(N)=N/c2nc(C(F)(F)F)cc(C(F)(F)F)n2)cc1,-11%,?,15,22
Cc1ccc2[nH]cc(CCNC(=O)Nc3ccccc3)c2c1,.,?,-9,12*
Cc1nnc(-c2ccc(Oc3ccc(Br)cc3)c([N+](=O)[O-])c2)o1,-3%,47%,3,-3
COc1cc(CNc2cccc3[nH]c(C(F)(F)F)nc23)cc(OC)c1,2.1µM*,24%,18,6
Cc1[nH]c2ccccc2c1C1=NNC(=Nc2ccc(F)cc2)SC1,?,8.3µM*,-4,-4
COc1ccc(/C=N/NC(=O)c2nonc2C)cc1,10%,46%,62*,44*
CCn1c(=O)c(C(=O)NCc2ccccc2)c(O)c2ccccc21,?,112%,-2,-2
COCCNC(=O)c1ccc(C(=O)C(=O)c2ccccc2)cc1,-18%,52%,10,23
O=C(CC1CCC1)NC(c1ccccc1)c1ccccc1,?,21%,-3,1
Cc1cc(Br)ccc1NC(=O)CNC(=O)Cc1ccc(S(=O)(=O)N2CCOCC2)s1,-16%,?,.,.
O=C(c1cc(C2CC2)nc2ccc(Br)cc12)N1N=C(C(F)F)CC1(O)C(F)F (configuration not stated),?,9.3µM*,-11,-6
Cc1ccc(S(=O)(=O)N2c3ccccc3NC(=O)CC2C)cc1 (configuration not stated),?,16%,-1,-3
COCCCn1c(N)c(C(=O)OC(C)COC)c2nc3ccccc3nc21 (configuration not stated),-9%,?,-5,-1
SMILES,Pf growth 48h,Pf growth 96h,Shiga inhibitor,CHX counter
CC(NC(=O)c1ccccc1NC(=O)CN1CCN(c2ccccc2O)CC1)c1ccccc1 (configuration not stated),5.9µM*,13µM*,.,.
CC1CCN(CC(CS(=O)(=O)c2ccc([N+](=O)[O-])cc2)N2CCC(C)CC2)CC1 (configuration not stated),?,?,-2,-2
COc1ccc(C(C#N)N2CCCCCC2)cc1OC (configuration not stated),12%,13%,7,-2
COC(=O)c1cc(OC)c(OC)cc1NC(=O)c1cccc(OC)c1OC,?,-43%,-6,-3
COc1ccccc1N1CCN(c2nc3ccccn3c(=O)c2C=O)CC1,-6%,?,35*,29*
CCOc1ccccc1N1CCN(CC(=O)Nc2ccccc2C(=O)NC2CC2)CC1,9.3µM*,?,.,.
CCc1cccc(NC(=O)CSc2ncccc2C(=O)Oc2ccccc2Cl)c1,.,.,-4,-3
OCc1ccccc1,5.4µM*,6µM*,.,.
CCN1CCN(c2ccc(NC(C)=O)cc2Cl)CC1,0%,?,7,1
Cc1ccc(OCC(=O)Nc2ccc3c(c2)CCC3)c([N+](=O)[O-])n1,37%,0%,67*,40*
Cc1ccc(Cc2nnc3n(-c4ccccc4)nc(C(=O)c4ccccc4)n3c2=O)cc1,13µM*,13µM*,-2,-4
COCCCN(C(=S)Nc1c(C)cc(C)cc1C)C(C)c1ccccn1 (configuration not stated),-11%,-22%,-7,-4
CC(C)c1ccc(Nc2nc(Cl)nc(NCCO)n2)cc1,8%,?,21,12*
Cc1cccc(NC(=S)NC2CCSc3ccccc32)c1 (configuration not stated),12µM*,?,22,11
c1ccc(CC2CCN(Cc3ccccn3)CC2)cc1,?,-11%,15,5
CCOc1ccc(N2C(=O)/C(=C/c3ccco3)N(C)C2=S)cc1,8%,2.1µM*,-7,-4
Cc1cccc(NC(=S)NC(=O)c2ccco2)n1,32%,6%,35,16*
Cc1ccc(OCC(=O)Nc2ccc3c(c2)OCO3)c(C)c1,16%,?,34,2
COc1ccc(C(C)(C)C)cc1NC(=O)Nc1ccc2c(c1)OCO2,?,291%,31,11
CSc1ncccc1C(=O)OCC(=O)Nc1ccc2c(c1)OCO2,25%,27%,35*,12
CC1(c2ccccc2)NC(=O)N(CC(=O)Nc2ccc3c(c2)OCO3)C1=O (configuration not stated),.,1%,-6,-4
O=C(Nc1cccc(O)c1)c1ccc(Br)c(S(=O)(=O)N2CCCCC2)c1,?,9%,11,1
CN(C)c1ccc(CNc2ccccn2)cc1,41%,3%,43*,27*
O=Cc1c(N2CCSCC2)nc2ccccn2c1=O,6%,12%,1,1
O=C(COC(=O)c1cccnc1Cl)Nc1ccc2c(c1)OCO2,90%,-9%,97*,32*
SMILES,Pf growth 48h,Pf growth 96h,Shiga inhibitor,CHX counter
Nc1nc(-c2cccnc2)nn1C(=O)c1ccc(F)cc1,63%,?,10,-1
Cc1ccc(-c2nsc(SCC(=O)Nc3ccc4c(c3)OCO4)n2)cc1,91%,139%,24*,18*
O=C(Nc1ccccc1)OCCCc1ccccc1,137%,12%,133*,50*
CC(=O)N1CCc2c(sc(NC(=O)Cc3ccc(C)cc3C)c2C#N)C1,12%,4%,-9,-4
CCN1C(=O)[C@@H]2[C@@H](c3ccc(-c4ccc(OC)cc4)c(OC)c3)N3CCCC[C@@]3(C(=O)OC)[C@@H]2C1=O,2.9µM*,4.1µM*,.,.
Clc1ccccc1N=C1NN=C(c2cccs2)CS1,343%,228%,98*,53*
O=C(c1cc2cc(Cl)ccc2[nH]1)N1CCN(c2ccccn2)CC1,2%,3%,.,-3
